Data published in PubChem BioAssay (NCI).
Compounds without any hit were thinned out: in the full panel of roughly 83,000, 20% have a hit.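 In brief: 96-well plates, 48 h treatment, single concentration, percent growth endpoint.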 A number with no mark means an inactive call. Calls of active or inactive are those of the source. Rule for the calls: active = growth percent below 10; inactive = the rest.

Key:
Test in all cases: NCI-60 one-dose screen, 48 h (100 = growth as untreated, 0 = no growth, -100 = all killed)
Details in all cases: 10 µM
NCI-H23 lung = tested on: NCI-H23 lung
NCI-H226 lung = tested on: NCI-H226 lung
NCI-H322M lung = tested on: NCI-H322M lung
HOP-62 NSCLC = tested on: HOP-62 NSCLC
NCI-H460 lung = tested on: NCI-H460 lung
NCI-H522 lung = tested on: NCI-H522 lung
A549/ATCC NSCLC = tested on: A549/ATCC NSCLC
786-0 renal = tested on: 786-0 renal
COLO 205 colon = tested on: COLO 205 colon
DU-145 prostate = tested on: DU-145 prostate

SMILES	growth (NCI-H23 lung)	growth (NCI-H226 lung)	growth (NCI-H322M lung) [%]	growth (HOP-62 NSCLC)	growth (NCI-H460 lung)	growth (NCI-H522 lung)	growth (A549/ATCC NSCLC)	growth (786-0 renal)	growth (COLO 205 colon)	growth (DU-145 prostate)
CN(C)c1ccc(/C=C/C=N/NC(=O)c2cc(O)c(O)c(O)c2)cc1	99.6%	101%	93.7	103%	107%	-31.8% (active)	98%	103%	94.1%	109%
COc1cc(-c2cc(/C=C/C(=O)c3ccc4c(c3)OCO4)[nH]n2)cc(OC)c1OC	102%	84.6%	54.2	48.7%	68.6%	57.4%	87.2%	40.6%	100%	48%
O=C(Nc1ccncc1)C(=O)c1cn(S(=O)(=O)c2cc(Cl)cc(Cl)c2)c2ccccc12	70.3%	74.2%	99.6	71.7%	87.3%	40.2%	85.3%	72.5%	104%	66.5%
Cc1cn(C2CCCCO2)c(=O)nc1NO (stereo not given)	93.4%	115%	110	110%	107%	104%	104%	103%	120%	113%
CC1(C)OC2=C(CC1Br)C(=O)C(=O)c1ccccc12 (stereo not given)	-64.3% (active)	-6.31% (active)	27.1	-88.1% (active)	3.62% (active)	-67.6% (active)	-39.9% (active)	-40.4% (active)	-87.8% (active)	-95.1% (active)
CN(C)CC(O)c1ccc2cc(Br)c3ccccc3c2c1 (stereo not given)	80.1%	78.7%	72.7	62.1%	37%	65.6%	57.1%	54%	-67.8% (active)	70.7%
COc1cc(NC(=O)CCSc2nc3ccc(C)cc3c(=O)n2Cc2ccccc2)cc(OC)c1OC	108%	27.4%	71.9	9.27% (active)	48.3%	65.2%	42.6%	72.6%	112%	83.6%
Nc1ccc2c(c1)C1(CCC2)NC(=O)NC1=O (stereo not given)	103%	92.1%	103	101%	103%	98.6%	99.5%	100%	105%	114%
COC(=O)C1(C)Cc2cc(OC(C)=O)c(OC(C)=O)cc2N1 (stereo not given)	91.5%	113%	116	117%	107%	-55.8% (active)	31.6%	103%	53.7%	104%
COc1ccc(Nc2ncnc3c2c(SC)nn3-c2ccccc2)cc1	89.8%	85.5%	82.4	96.7%	99.4%	61.3%	86%	93.9%	111%	101%
N#Cc1ncc(-c2cc(F)c(F)c(F)c2)c(NC2CCCCCC2)n1	92.9%	94.6%	105	100%	95.7%	94.8%	95.8%	101%	88.5%	108%
c1ccc(C(NC2CC3CCC2C3)c2ccccc2)cc1 (stereo not given)	105%	85.8%	101	97.2%	105%	85.5%	95.7%	97%	103%	108%
Cc1ccc(NC(=O)Nc2nc3ccccc3s2)cc1NC(=O)Nc1nc2ccccc2s1	89.5%	90%	97.6	88.3%	88.5%	-33.8% (active)	42.5%	97.1%	80.6%	107%
O=C1Nc2ccccc2C1=NC1CCCCC1	95.2%	92%	90.3	88.3%	105%	70.4%	103%	93.6%	96.5%	110%
CCN(CC)CCOc1nc2cc(OC)c(OC)cc2c2c1-c1ccc(OC)cc1C2=O	77.3%	74.3%	83.9	60.9%	25.6%	73.9%	66.1%	87.8%	72.7%	64.1%
O=C1OCC2=C1C(c1cccc(Cl)c1)c1cc3c(cc1N2CCO)OCO3 (stereo not given)	31.7%	23.4%	42.8	31.4%	7.53% (active)	-19.7% (active)	27.6%	35.7%	-6.41% (active)	11%
Cc1cc(N(CCCNc2ccnc3cc(Cl)ccc23)Cc2ccc3c(c2)OCO3)nc(N2CCOCC2)n1	50.9%	67.2%	37.5	10.1%	20.2%	8.51% (active)	28.7%	-20.4% (active)	-54% (active)	38%
S=C1SCC(c2ccccc2)S1 (stereo not given)	113%	101%	111	108%	114%	131%	102%	109%	111%	125%
O=C1/C(=C\c2ccccc2)CN(C(=O)c2ccccc2)C/C1=C\c1ccccc1	57.5%	37.3%	75.8	37.1%	60.1%	-0.751% (active)	61.1%	2.68% (active)	41.5%	24.6%
